TDP1 cell CPT = qHTS for Inhibitors of human tyrosyl-DNA phosphodiesterase 1 (TDP1): qHTS in cells in presence of CPT | hit rate 12% among 420,000 | chicken DT40 Tdp1-/-;hTDP1 cells + 20 nM CPT, ATP luminescence, 48 h | Potency, µM (series often up to 46.2 µM), without a hit: at the highest dose activity change, negative = growth inhibition, actives largely listed as inhibitors; further: potency means the concentration at half of the fitted maximal effect; nearly all actives have a fitted effect of over 55% in size
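Cell growth measured by CellTiter-Glo luminescence after a minimum 48 h, 37 C compound exposure with 20 nM CPT in Tdp1-knockout DT40 cells stably expressing hTDP1, seeded 400/well; qHTS titration format.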
IL-1B inflam inh = qHTS for Inhibitors of Inflammasome Signaling: IL-1-beta AlphaLISA Primary Screen; THP-1 LPS/ATP IL-1B secretion, AlphaLISA, 16 h; active compounds read low; activity change, % at 57.5 µM; hit rate 4.7% among 360,000; in the data active means activity change below about -50%; inconclusive means mostly about -30% to -49%
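Secreted IL-1B measured by AlphaLISA bead assay after 16 h compound exposure of THP-1 cells; compounds (final up to 57.5 uM) added 1 h before LPS (250 ng/mL) and ATP (1.25 mM) stimulation; lower signal means less secretion.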
TDP1 inh = qHTS Assay for Inhibitors of Tyrosyl-DNA Phosphodiesterase (TDP1). AID 485290, 2010. Tyrosyl-DNA phosphodiesterase 1 (Homo sapiens), Q9NUW8. Potency, µM (series often up to 130 µM), for inactives: at the highest dose activity change, negative = inhibition, most hits filed as inhibitors. hit rate 0.28% among 350,000. recombinant TDP1, AlphaScreen DNA substrate cleavage; further: potency means the concentration at half of the fitted maximal effect; nearly all actives have a fitted effect of over 40% in size
Target sequence (Q9NUW8 whole entry, looked up): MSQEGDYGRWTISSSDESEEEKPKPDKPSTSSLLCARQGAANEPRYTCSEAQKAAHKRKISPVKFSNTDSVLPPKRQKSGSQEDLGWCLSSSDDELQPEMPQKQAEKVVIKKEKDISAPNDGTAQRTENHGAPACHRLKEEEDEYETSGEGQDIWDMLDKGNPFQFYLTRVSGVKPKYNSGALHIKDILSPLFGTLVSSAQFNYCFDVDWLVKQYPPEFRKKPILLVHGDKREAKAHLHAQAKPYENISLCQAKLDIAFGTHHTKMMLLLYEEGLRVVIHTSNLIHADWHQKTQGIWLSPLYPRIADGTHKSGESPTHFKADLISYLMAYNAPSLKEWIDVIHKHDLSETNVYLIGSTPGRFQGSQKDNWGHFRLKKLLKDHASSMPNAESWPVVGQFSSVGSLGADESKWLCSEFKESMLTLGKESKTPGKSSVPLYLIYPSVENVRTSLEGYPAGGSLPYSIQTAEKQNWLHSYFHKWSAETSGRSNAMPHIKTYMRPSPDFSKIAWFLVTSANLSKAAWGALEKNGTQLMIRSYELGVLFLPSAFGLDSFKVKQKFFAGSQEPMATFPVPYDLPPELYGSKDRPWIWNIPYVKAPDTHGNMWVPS
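Steps: enzyme plus compound, 15 min RT; add biotin/phosphotyrosine-FITC oligonucleotide (15 nM final), react 5 min; add donor/acceptor beads (10 ug/ml final), 10 min; read AlphaScreen. Tdp1 at 1 nM final.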
Giardia kill = Small Molecules that selectively kill Giardia lamblia: qHTS; Giardia lamblia trophozoite viability; activity change, % at 7.66 µM, hits read low; hit rate 0.15% among 340,000; in the data active means activity change below about -80%; inconclusive means between about -30% and that limit;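 further: parasites exposed to compound for two days anaerobically before the ATP read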
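Viability, read as ATP luminescence: trophozoites at 100 cells/well, compound added, 48 hrs anaerobic at 37 deg C, then 15-30 min room-temperature development before reading.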
DT40 TDP1 no CPT = qHTS for Inhibitors of human tyrosyl-DNA phosphodiesterase 1 (TDP1): qHTS in cells in absence of CPT. hit rate 15% among 420,000. DT40 Tdp1-/- hTDP1 cells, no CPT, ATP luminescence, 48 h. Potency, µM (titrated, usually from 46.2 µM), inactives show at the top dose activity change, negative = growth inhibition, most hits filed as inhibitors; further: potency means the concentration at half of the fitted maximal effect; nearly all actives have a fitted effect of over 55% in size
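Camptothecin absent (DMSO only). Human TDP1-complemented DT40 knockout cells, 400 cells/well, 37 °C for minimum 48 hr; ATP measured via CellTiter-Glo, 30 min dark incubation, luminescence.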
ELG1 repair inh = qHTS screen for small molecules that inhibit ELG1-dependent DNA repair in human embryonic kidney (HEK293T) cells expressing luciferase-tagged ELG1; hit rate 2.3% among 330,000; Potency, µM (titrated, usually from 46.1 µM), for the others: top-dose activity change, negative = inhibition, usual class: inhibitors; HEK293T ELG1-luciferase reporter, luminescence, 16 h; DNA damage induced by 5-fluorouridine; further: potency means the concentration at half of the fitted maximal effect; nearly all actives have a fitted effect of over 55% in size
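HEK293T cells expressing luciferase-tagged ELG1 (2,000/well) received 5-Fluorouridine plus compound or DMSO for 16 hr at 37 °C. Luciferase was read by ONE-Glo luminescence after 30 min at room temperature.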
* = called active by the depositor; i = inactive; ? = inconclusive; . = no result given; ! = not confirmed by another sample; [ ] = another dose, or the depositor's remark. Shown are actives, neighbours in structure and some others; about 19% of the full set was active somewhere. Unless noted, the call rests on the fitted dose curve; in most records, active means well fitted curve in the direction sought with a large enough effect; inconclusive means small, poorly fitted or top-dose-only effect, or another doubt; inactive means no such curve, though single readings can be large; an effect the other way counts as inactive or inconclusive. On the % scale 0 is the no-effect control and ±100 the full control effect.

SMILES	TDP1 cell CPT	IL-1B inflam inh	TDP1 inh	Giardia kill	DT40 TDP1 no CPT	ELG1 repair inh
O=C1Nc2ccccc2N(O)N1c1ccc(S(=O)(=O)N2CCOCC2)cc1	-1.1%	15.3	0.0%	9.7	-24.3%	5.2%
NS(=O)(=O)OCCCc1ccc(C(F)(F)F)cc1	?	19.2	.	16.8	?	-12.6%
S=C(NC1CC2CCC1C2)N1CCN(c2cccc(Cl)c2)CC1 (stereo not given)	?	-9.1	-0.6%	0.3	?	?
Cc1ccc(NC(=O)C(Cc2ccccc2)n2cccc2)c(C)c1 (stereo not given)	14.6µM*	.	1.0%	.	14.6µM*	.
O=C(O)C1CCCCC1C(=O)Nc1cccc(Br)c1 (stereo not given)	-2.0%	38.7	2.82µM*	-11.2	-11.8%	10.0%
c1ccc(-c2ccccc2OCCOCCN2CCc3ccccc3C2)cc1	?	-75.1*	0.0%	4.1	11.6µM*	?
CCN1CC(CNCc2cn(-c3ccc(OC)cc3)nc2-c2ccccc2Cl)CC1=O (stereo not given)	?	-51.0*	0.0%	6.2	?	7.2%
Cc1nn(CC(=O)N2CCN(c3ccccc3)CC2)c(=O)c2cccn12	3.0%	36.3	-5.7%	-22.7	13.8%	12.1%
Oc1cc2cc(-c3csc(-c4ccc(F)cc4)n3)ccc2[nH]1	1.12µM*	.	.	.	2.82µM*	.
CN(C)S(=O)(=O)NCC1CCCN(Cc2ccc(-c3ccccc3)cc2)C1 (stereo not given)	?	-7.4	.	10.3	?	-19.7%
OC(COc1ccccc1)CN(Cc1ccccc1)CC(O)COc1ccccc1 (stereo not given)	16.4µM*	-52.7*	-7.5%	-8.5	20.6µM*	?
Cc1cccc(NC(=O)C(C)OC(=O)CNC(=O)C2CCCCC2)c1 (stereo not given)	-11.7%	-14.8	.	.	-6.1%	.
Cn1cnnc1SCC(=O)NN1C(=O)NC(C)(c2ccccc2)C1=O (stereo not given)	0.5%	-6.6	0.0%	-4.8	0.9%	-5.6%
CC(C)NCCCCOc1ccccc1-c1ccccc1	.	.	-10.7%	.	.	-4.2%
CCOC(=O)N(C)c1c(CC)nc2c(OCc3ccc(C(F)(F)F)cc3)cccn12	?	-8.8	.	.	13µM*	.
CCN(CC(=O)Nc1ccc(OC)cc1)C(=O)CSCC(=O)Nc1ccc(C)cc1	4.6%	13.1	3.9%	7.1	2.8%	-0.3%
Cc1ccc(/C=C2/SC(=S)N(CCC(=O)N3CCOCC3)C2=O)cc1	11.6µM*	0.1	-2.3%	3.0	16.4µM*	-2.8%
Cc1nccn1CC(O)Cn1c2ccccc2c2ccccc21 (stereo not given)	?	-52.9*	3.7%	11.9	?	?
COc1cc(OC)cc(-c2c(C#Cc3ccsc3)c3cc(-c4ccc(OC)c(OC)c4)ccc3n2C)c1	-9.3%	24.1	-0.5%	8.9	-15.4%	16.1%
CC(C)c1ccc(N(C(=O)CNC(=O)c2ccco2)C(C(=O)NC2CCCC2)c2cccnc2)cc1 (stereo not given)	-4.5%	-70.4*	5.6%	22.6	0.1%	-5.9%
COc1cccc(CN2CCN(c3ccc(F)cc3)C2=O)c1	-16.9%	-51.4*	-2.7%	-6.4	?	-14.2%
Cc1ccc(-c2cc(N)n(Cc3ccc(Cl)cc3)n2)cc1	?	13.9	7.0%	4.1	?	?
CCc1c(C)sc2nc(C(C)C)nc(SCC(=O)N3CCc4ccccc4C3)c12	?	-66.8*	5.6%	-2.9	20.6µM*	0.0%
Cc1cccc(N=C2NC(=O)C(CO)(CO)S2)c1	8.4%	11.0	.	-0.4	8.5%	6.8%
COc1cccc(N2CCN(C(=O)c3cc4c(s3)-c3c(C)cccc3OC4)CC2)c1	?	.	4.9%	.	23.1µM*	.
SMILES	TDP1 cell CPT	IL-1B inflam inh	TDP1 inh	Giardia kill	DT40 TDP1 no CPT	ELG1 repair inh
CCCNC(=O)c1ccc2c(c1)N=C(CCC)c1ccccc1S2	1.16µM*	.	0.0%	.	0.731µM*	.
O=C1c2ccccc2C(=O)N1CCc1nc(-c2ccc(Cl)cc2)no1	-6.7%	-7.6	-1.0%	2.2	2.9%	0.0%
CC(=O)c1c(C)[nH]c(C(=O)OCn2nnc3ccccc3c2=O)c1C	16.4µM*	13.2	2.0%	12.8	16.4µM*	18.4µM*
CCOc1ccc(NC(=O)Cn2c(=O)n(CC3CCC(C(=O)NCCc4ccccc4)CC3)c(=O)c3ccccc32)cc1 (stereo not given)	5.4%	.	5.0%	.	3.8%	.
COC(=O)C[C@H]1C[C@@H]2c3cc(NC(=O)NC4CCCC4)ccc3O[C@@H]2[C@@H](CO)O1	2.5%	-21.5	.	.	?	.
CC1CN(C(=O)CCC(=O)NCc2cccc(Cl)c2)c2ccccc2S1 (stereo not given)	-25.3%	.	-1.0%	.	-28.4%	.
CCOC(=O)c1c(NC(=O)CSc2cn(CCNC(=O)c3ccccc3OC)c3ccccc23)sc2c1CCCC2	?	.	8.4%	.	23.1µM*	.
COc1cccc(N2CCN(C(=O)C3CCCN(S(=O)(=O)c4cccc5nsnc45)C3)CC2)c1 (stereo not given)	9.2µM*	.	2.3%	.	9.2µM*	.
CCCn1c(C)cc(C(=O)CN2C(=O)NC3(CCCCCC3)C2=O)c1C	10.3µM*	30.6	.	.	6.51µM*	.
CCN(CC)S(=O)(=O)c1cccc(C(=O)Nc2cc(C)cc(C)c2)c1	?	-9.2	-1.0%	-4.8	?	?
Cc1ccc(-n2c(=O)c3c(c4cc(C)ccc4n3C)n(CC(=O)NCCC3=CCCCC3)c2=O)cc1	-9.0%	.	5.0%	.	-6.2%	.
CN(c1ccccc1)S(=O)(=O)c1ccc(C(=O)Nc2cccc(S(=O)(=O)N3CCOCC3)c2)cc1	7.31µM*	-11.6	.	.	7.31µM*	.
